From PubChem
The list is not random: actives were taken first. Their share in the collection is about 3%.
KDM4E inh = blocks human JMJD2E demethylase activity; AID 2147; 1.6% of 230,000 active; Potency, µM (series often up to 57.1 µM), for inactives: at the top dose activity change, negative = inhibition, actives largely listed as inhibitors; JMJD2E catalytic domain, FDH-coupled NADH fluorescence (FDH is formaldehyde dehydrogenase); B2RXH2; active means well fitted inhibition curve with a large enough effect, not every such curve was filed as active; inconclusive means small, poorly fitted or top-dose-only effect, or another doubt; inactive means no such curve, though single readings can be large or run the other way;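 further: potency means the concentration at half of the fitted maximal effect; 0% = wells with enzyme and -100% = buffer wells without enzyme; nearly all actives have a fitted effect of over 50% in size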
Target sequence (B2RXH2 1-337 limits assumed): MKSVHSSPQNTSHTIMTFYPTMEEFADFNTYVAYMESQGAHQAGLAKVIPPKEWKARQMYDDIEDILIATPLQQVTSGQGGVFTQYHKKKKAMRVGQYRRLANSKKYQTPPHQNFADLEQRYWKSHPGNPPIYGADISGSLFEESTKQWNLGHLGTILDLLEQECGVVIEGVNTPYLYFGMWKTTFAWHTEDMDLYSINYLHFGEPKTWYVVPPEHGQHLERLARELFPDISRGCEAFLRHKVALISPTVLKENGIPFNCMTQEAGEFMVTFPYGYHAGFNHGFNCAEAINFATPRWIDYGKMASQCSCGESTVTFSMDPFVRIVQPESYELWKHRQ
Tau fluor counter = counter-screen for tau fibril formation inhibitors; tau K18 P301L Alexa594 fluorescence, heparin fibrillization; Potency, µM (top dose mostly 57.7 µM), without a hit: at the top dose activity change, negative = decrease; 0.93% of 280,000 active; AID 1463; further: potency means the concentration at half of the fitted maximal effect; nearly all actives have a fitted effect of over 55% in size
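Human K18 P301L tau (15 uM unlabeled plus 0.24 uM Alexa 594-labeled, final) in 100 mM sodium acetate pH 7 was mixed with compound and 20 uM heparin and incubated 6 hr at 37 C.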
Tau ThT inhib = blocks human tau fibril formation measured by thioflavin T; P10636; recombinant tau K18 P301L, heparin-induced fibrillization, ThT fluorescence; Potency, µM (highest dose often 57.4 µM), without a hit: at the top dose activity, negative = inhibition, actives largely listed as inhibitors; 2.1% of 270,000 active; AID 1460; further: potency means the concentration at half of the fitted maximal effect; nearly all actives have a fitted effect of over 55% in size
Target sequence (P10636 561-689 P618L limits assumed): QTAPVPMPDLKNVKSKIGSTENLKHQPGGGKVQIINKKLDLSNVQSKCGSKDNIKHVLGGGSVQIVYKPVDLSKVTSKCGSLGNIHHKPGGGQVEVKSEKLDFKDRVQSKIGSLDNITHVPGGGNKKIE
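ThT emission at 510 nm, taken 1 hr after adding 30 uM dye, quantifies aggregates formed when 20 uM heparin acts on human tau K18 P301L for 6 hr at 37 C.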
FBPA coupling cs = coupling enzyme interference in Giardia aldolase counter-screen; coupling enzyme system counterscreen, AmpLite Red fluorescence; activity change, negative = inhibition, % at 58.2 µM, hits read low; 0.67% of 290,000 active; in the data active means activity change below about -30%
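Compounds tested against the coupling enzymes alone at 57.5 uM final; readout was AmpLite Red fluorescence (525/598 nm) after 20 min at RT.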
Tau FP inhib = blocks human tau fibril formation measured by polarization; P10636; K18 P301L tau heparin fibrillization, Alexa594 FP, 6 h; Potency, µM (top dose mostly 57.7 µM), for inactives: at the highest dose activity, negative = inhibition, usual class: inhibitors; 0.39% of 280,000 active; AID 1468; further: potency means the concentration at half of the fitted maximal effect; nearly all actives have a fitted effect of over 55% in size
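Compound effects on tau fibrillization are measured by Alexa 594 fluorescence polarization (ex 555, em 632 nm). K18 P301L tau is used at 15 uM with 0.24 uM labeled tracer, and 20 uM heparin induces aggregation over 6 hr at 37 C.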
* marks the source's active call; other numbers are inactive results; ! = not confirmed by another sample; [ ] = remark or other dose. Unless noted, the call rests on the fitted dose curve; in most records, active means well fitted curve in the direction sought with a large enough effect; inconclusive means small, poorly fitted or top-dose-only effect, or another doubt; inactive means no such curve, though single readings can be large; an effect the other way counts as inactive or inconclusive. Unless noted, on the % scale 0 is the no-effect control and ±100 the full control effect.

CCN1C(=O)/C(=C2/C=Cc3ccccc3N2C)OC1=S was read as KDM4E inh 4%, Tau fluor counter -15%, Tau ThT inhib 3.2µM*, FBPA coupling cs 2 and Tau FP inhib -4%.
`COc1ccc(CNC(=O)c2ccc(-c3nc(CSc4ccccc4)c(C)o3)cc2)cc1OC` gave Tau fluor counter -3%, Tau ThT inhib 5% and Tau FP inhib -5%.
Screening COc1ccccc1C(=O)/C=C/c1ccc(N2CCCCC2)c([N+](=O)[O-])c1 returned KDM4E inh 10%, Tau fluor counter inconclusive, Tau ThT inhib 4µM*, FBPA coupling cs -6 and Tau FP inhib 4%.
`COC(=O)c1c(-c2cccs2)csc1NC(=O)c1ccc(Br)cc1` gave Tau fluor counter -24%, Tau ThT inhib 16µM* and Tau FP inhib inconclusive.
Screening O=C(/C=C/c1ccc(Cl)cc1)N1CCN(c2ccc(Cl)cc2[N+](=O)[O-])CC1 returned KDM4E inh -4%, Tau fluor counter -20%, Tau ThT inhib 7.9µM*, FBPA coupling cs 1 and Tau FP inhib 2%.
Cc1ccccc1/C=C/c1cc[n+](C)cc1 was read as KDM4E inh 25µM*, Tau fluor counter -4%, Tau ThT inhib -10%, FBPA coupling cs -2 and Tau FP inhib 0%.
For C/C(=N\NC(=O)C12CCC(C)(C(=O)O1)C2(C)C)c1ccccc1O (stereo unspecified) the results were KDM4E inh 8.9µM*, Tau fluor counter 1%, Tau ThT inhib 0%, FBPA coupling cs 0 and Tau FP inhib 3%.
Screening Cc1ccc2cc(CCNS(=O)(=O)c3ccc(Cl)cc3)c(=O)[nH]c2c1C returned FBPA coupling cs 2.
For O=C(Nc1cccc(C(F)(F)F)c1)c1ccc2nc(-c3ccco3)c(-c3ccco3)nc2c1 the results were KDM4E inh 14µM*, Tau fluor counter 16µM*[quencher], Tau ThT inhib 14µM*, FBPA coupling cs -39* and Tau FP inhib inconclusive.
`CCOc1ccccc1NC(=O)Cn1c(=O)n(Cc2ccco2)c(=O)c2ccc(C(=O)NC3CCCC3)cc21` gave Tau fluor counter -18%, Tau ThT inhib -7% and Tau FP inhib -11%.
O=C1C2=CC[C@H]3C(=O)N(Cc4ccc5c(c4)OCO5)C(=O)[C@@H]3[C@@H]2[C@H](O)[C@@H]2O[C@H]12 was read as Tau fluor counter -23%[11.6 µM], Tau ThT inhib inconclusive, FBPA coupling cs 3 and Tau FP inhib inconclusive.
For COc1ccc(NC(=S)Nc2ccc(OCc3ccccc3)cc2)cc1OC the results were KDM4E inh 5%, Tau fluor counter 25µM*[quencher], Tau ThT inhib inconclusive, FBPA coupling cs -7 and Tau FP inhib 18%.
`N#Cc1c(N2CCN(c3ccc(F)cc3)CC2)nc(N)c2c(N)nc3c(c12)CC(=O)N3C1CC1` gave KDM4E inh -6%, Tau fluor counter 7%, Tau ThT inhib 9%, FBPA coupling cs -16 and Tau FP inhib 11%.
For Cc1cc2ccccn2c1C(=S)NC(=O)c1ccccc1 the results were KDM4E inh -29%, Tau fluor counter -19%, Tau ThT inhib 16µM*, FBPA coupling cs 1 and Tau FP inhib 2%.
CC(C)n1cc(/C=C/c2cc[n+](C)cc2)c2ccccc21 was read as FBPA coupling cs -33*.
For CC(C)NC(=O)Cn1ccc2cc(S(=O)(=O)N3CCCCCC3)ccc21 the results were Tau fluor counter -5%, Tau ThT inhib 8% and Tau FP inhib -1%.
Screening COc1ccccc1C1Nc2cccc3cccc(c23)N1 returned KDM4E inh inconclusive, Tau fluor counter inconclusive, Tau ThT inhib 22µM*, FBPA coupling cs -11 and Tau FP inhib -12%.
For COc1cc(Nc2nc(SCc3cccc(Cl)c3)nc3ccccc23)cc(OC)c1 the results were Tau fluor counter inconclusive, Tau ThT inhib inconclusive and Tau FP inhib 7.9µM*.
`COc1ccc(C(=O)Cn2c(=O)n3nc(CCn4nc(C)cc4C)nc3c3cc(OC)c(OC)cc32)cc1` gave Tau fluor counter -10%, Tau ThT inhib -9% and Tau FP inhib inconclusive.
Screening C=C1C[C@@]23C[C@@]1(O)CC[C@@H]2[C@]12C=C[C@@H](O)[C@](C)(C(=O)O1)[C@@H]2[C@@H]3C(=O)O returned KDM4E inh 3%, Tau fluor counter -1%, Tau ThT inhib -3%, FBPA coupling cs 5 and Tau FP inhib 7%.
`COc1ccc(CCNC(=O)c2ccc3nc(-c4ccco4)c(-c4ccco4)nc3c2)cc1OC` gave KDM4E inh 13µM*, Tau fluor counter 13µM*[quencher], Tau ThT inhib 6.3µM*, FBPA coupling cs -33* and Tau FP inhib inconclusive.
Screening Cc1ccc(NC(=O)CN2C(=O)CSc3ccc(S(=O)(=O)N(C)C)cc32)cc1C returned Tau fluor counter -8%, Tau ThT inhib 12% and Tau FP inhib 3%.
For CC(C)C[C@H](NC(=O)[C@H](CCCCN)NC(=O)[C@H](CCCNC(=N)N)NC(=O)[C@H](C)NC(=O)[C@H](CO)NC(=O)[C@H](CCCCN)NC(=O)[C@H](CCCNC(=N)N)NC(=O)[C@H](C)NC(=O)CNC(=O)[C@@H](NC(=O)[C@H](Cc1ccccc1)NC(=O)CNC(=O)CNC(=O)[C@@H](N)Cc1ccccc1)[C@@H](C)O)C(=O)N[C@@H](C)C(=O)N[C@@H](CC(N)=O)C(=O)N[C@@H](CCC(N)=O)C(=O)O the results were FBPA coupling cs -3.
For CCCOC(=O)N1CCN(/[N+]([O-])=N/Oc2ccc([N+](=O)[O-])cc2[N+](=O)[O-])CC1 the results were FBPA coupling cs 1.
Screening O=c1c(O)c(-c2ccc(O)c(O)c2)oc2cc(O)ccc12 returned KDM4E inh 14µM*!, Tau fluor counter inconclusive, Tau ThT inhib 5µM*, FBPA coupling cs -7 and Tau FP inhib 9%.
CC(=O)N1CCCc2ccc(NC(=O)c3ccc(C(F)(F)F)cc3)cc21 was read as Tau fluor counter -9%, Tau ThT inhib -6% and Tau FP inhib 0%.
`CCOC(=O)c1ccc(NC(=O)c2ccc(=O)n(Cc3cccc(C)c3)c2)cc1` gave Tau fluor counter inconclusive, Tau ThT inhib -11% and Tau FP inhib inconclusive.
O=[N+]([O-])c1ccc(/C=N/Nc2ccc3ccccc3c2)o1 was read as KDM4E inh -5%, Tau fluor counter 3.5µM*[quencher], Tau ThT inhib 3.2µM*, FBPA coupling cs 2 and Tau FP inhib inconclusive.
Screening O=C1c2ccc(O)c(O)c2C(=O)c2c(O)ccc(O)c21 returned KDM4E inh 3.5µM*, Tau fluor counter 2.5µM*[quencher], Tau ThT inhib 1.4µM*, FBPA coupling cs -1 and Tau FP inhib 13µM*.
Screening Cc1noc(C)c1S(=O)(=O)N1CCc2nc(-c3ccccc3)c3c(c2C1)CO[C@@H](C)C3 returned KDM4E inh 8%[11.4 µM], Tau fluor counter 2%[11.6 µM], Tau ThT inhib 4%[11.5 µM], FBPA coupling cs -3 and Tau FP inhib -2%[11.6 µM].
`Cc1cccc(N2CCN(c3nc4ccc(C(=O)c5ccccc5)cc4n4cnnc34)CC2C)c1` (stereo unspecified) gave Tau fluor counter inconclusive, Tau ThT inhib 0% and Tau FP inhib -3%.
